The text below walks through data of PubChem BioAssay (NCATS).

Experiment [1] addresses Lysosomal acid glucosylceramidase (Homo sapiens) (UniProt P04062). As to the kind of experiment: Glucocerebrosidase-p2 (AID 348; in the data active = potency below about 10 µM; note: potency is the fitted concentration of half-maximal effect). The settings on record: purified GBA, blue fluorogenic substrate, 40 min. The essentials:
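Normal human glucocerebrosidase (0.2 nM) with blue fluorogenic substrate (80 uM final) in citrate/phosphate pH 5.9 with 10mM sodium taurocholate, 0.01% tween-20; 40 min RT, NaOH/glycine stop; fluorescence Ex 365/Em 440; AC50 from a titration from 0.6 nM upwards.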

Experiment [2] can be described thus: AP1 Signaling Pathway (AID 357).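 Note: ME-180 reporter cells stimulated with EGF at its EC50 level; % is set by controls: 0 for no effect and ±100 for the full control effect.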 The settings on record: ME-180 AP-1-bla reporter, EGF-induced, beta-lactamase ratio, 5 h; at 7.69 µM (top of the series) unless noted. The essentials:
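Beta-lactamase reporter under AP-1 response element, ME-180 background. Stimulus: EC50 EGF. Compound exposure 5 h, 37 °C. Detection: CCF4, 2.5 h RT, 460/530 nm. Values: AC50 from titration.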

Experiment [3] deals with Cytochrome P450 1A2 (Homo sapiens) (UniProt P05177). The experiment is described as follows: p450-cyp1a2 (AID 410; calls by dose curve; note: potency is the fitted concentration of half-maximal effect). The essentials: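 20nM CYP1A2, 100uM Luciferin-ME (=Km), 100mM KPO4; cpd 10 min RT; +NADPH regen, 60 min RT; stop/detect 20 min; luminescence. Normalized to furafylline 57 uM = full inhibition.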
A short description of experiment [4]: NFAT Signaling Pathway (AID 444).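 Note: carbachol stimulus at about its EC50 of 1 µM final; % is set by controls: 0 for no effect and ±100 for the full control effect.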 Conditions: Jurkat NFAT-bla M1, carbachol, beta-lactamase ratio, 5 h; at 7.69 µM (top of the series) unless noted. Summed up:
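Read-out: CCF4 FRET ratio (460 nm/530 nm) after 1 h RT dye loading, used for %activity and AC50 from titration series. Cells: Jurkat NFAT-β-lactamase/M1 line, treated with compound plus 1 uM carbachol for 5 h, 37 °C.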

Experiment [5] can be described thus: Stat Signaling Pathway (AID 446).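 Note: ME-180 cervical cancer cells given 40 pM IL-6 alongside compound; SIE-controlled beta-lactamase reporter measured as 460/530 nm FRET emission ratio; % is set by controls: 0 for no effect and ±100 for the full control effect.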 Conditions: ME-180 SIE beta-lactamase reporter, IL-6 stimulated, 5 h; at 7.69 µM (top of the series) unless noted. The essentials: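 Emission at 460 and 530 nm (excitation 405 nm) reports SIE-controlled beta-lactamase in ME-180 cells. Cells received compound with 40 pM IL-6 for 5 hrs at 37 C; data scaled between 300 pM IL-6 and 125 nM JAK-inhibitor controls.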

Experiment [6] deals with Glucocorticoid receptor (Homo sapiens) (UniProt P04150). The experiment is described as follows: GR-GFP Redistribution (AID 450;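 active = compounds whose dose series gives a full or clear partial fitted curve of increased nuclear translocation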; note: potency is the fitted concentration of half-maximal effect). The settings on record: U2OS GR-GFP nuclear translocation, laser cytometry, 2 h.
For experiment [7] the target is unchanged. As to the kind of experiment: GR-EFC Redistribution (AID 451; calls by dose curve; note: potency is the fitted concentration of half-maximal effect). The settings on record: CHO-K1 GR-EFC translocation, beta-gal luminescence, 2 h. The essentials:
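Translocation of GR-ED fusion to nuclear EA restores b-gal, read by luminescence after 1 h room-temperature detection. Engineered CHO-K1 biosensor cells, 1,000/well, exposed 2 h at 37 C to titrations up to 46 uM final.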

The target in experiment [8] is Mitogen-activated protein kinase 10 (Mus musculus) (UniProt Q61831). As to the kind of experiment: JNK3 AlphaScreen Assay (AID 530).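 Note: kinase came from lysate of stimulated human HepG2 cells; signal reports phosphorylation of biotinylated GST-cJun 1-79 at Ser73 with 10 µM ATP; % is set by controls: 0 for no effect and ±100 for the full control effect.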 Summed up: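 Kinase buffer: 20 mM Tris-HCl pH 7.6, 10 mM MgCl2, 1 mM DTT, 0.1 mM Na3VO4, 0.01% Tween-20; ATP 10 uM. Substrate biotin-GST-cJun(1-79), enzyme from activated HepG2 lysates. Detection by Ser73 phospho-antibody AlphaScreen.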
A general note: Alpha assays give light when donor and acceptor beads are brought close together.

The target of experiment [9] is 3',5'-cyclic-AMP phosphodiesterase 4B (Homo sapiens) (UniProt Q07343). The experiment is described as follows: qHTS Assay for Inhibitors of PDE-IV (AID 607; active = well fitted activation curve with a large enough effect in the main read-out, with a control signal flat, not every such curve was filed as active; note: % of control where 0% means no effect). Summed up: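 The readout is membrane depolarisation from a cAMP-sensing CNG channel, detected with a potential dye at ex 535/em 590. Cells were HEK293-derived (endogenous PDE-IV) at 1000 cells/well, titrated up to 22.9 uM final.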
A general note: qHTS replaces the single test concentration by a dilution series.

The target of experiment [10] is Cytochrome P450 3A4 (Homo sapiens) (UniProt P08684). The experiment is described as follows: qHTS Assay for Activators of Cytochrome P450 3A4 (AID 885; active = well fitted curve in the direction sought with a large enough effect; an effect the other way counts as inactive or inconclusive; note: nearly all actives have a fitted effect of over 65% in size). Summed up: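 Activators are scored by enhanced luminescence from CYP3A4 conversion of luciferin-PPXE (25uM, equal to KM) to luciferin, after 60 min at RT with an NADPH-regenerating system.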
Experiment [11] can be described thus: Confirmation and Secondary Assay for Modulators of Hemoglobin Beta Chain Splicing at IVS2 654 locus (AID 910; active = well fitted curve in the direction sought with a large enough effect; an effect the other way counts as inactive or inconclusive;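 note: HeLa cells stably carrying EGFP split by mutant beta-globin IVS2-654 intron; per-well total GFP intensity by laser scanning cytometry after 2-day treatment; % of control where 0% means no effect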). Summed up: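 Readout: per-well total peak green fluorescence (488 nm ex, 500–520 nm em) from objects 5–250 µm, reflecting correct splicing of an EGFP-654 reporter. Compounds were applied for 2 days at 37 °C to overnight-plated HeLa EGFP-654 cells; controls were DMSO and 500 nM IVS2-654 PNA.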

Experiment [12] in a line: Confirmation and Secondary Assay for Modulators of Hemoglobin Beta Chain Splicing at IVS2 705 locus (AID 930; active = well fitted curve in the direction sought with a large enough effect; an effect the other way counts as inactive or inconclusive;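 note: HeLa cells stably expressing the EGFP-705 splicing reporter; GFP fluorescence per well restored by corrected splicing of the IVS2-705 intron in EGFP; % of control where 0% means no effect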). Summed up: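 Per-well GFP, captured at 1 x 8 µm resolution with 488 nm excitation, served as the read-out for HeLa EGFP-705 cells incubated 2 days with test compound versus DMSO.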
Experiment [13] in a line: qHTS Assay for Lipid Storage Modulators (AID 1519; calls by dose curve). Conditions: Drosophila S3 cells, BODIPY lipid droplet/cell ratio, laser cytometry, cells loaded with oleic acid; for activity change, negative = inhibition: at 57.5 µM (top of the series). Summed up:
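Cells seeded at 5,000 per well were treated with compounds over a concentration series and loaded with oleic acid (400 uM, as added). Lipid droplet fluorescence (488 nm excitation, 500-530 nm channel) was read by laser-scanning cytometry and normalized to 20 uM Triacsin C.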

For experiment [14], the target named is Ubiquitin carboxyl-terminal hydrolase 1 (Homo sapiens) (UniProt O94782). As to the kind of experiment: Inhibitors of USP1/UAF1: Pilot qHTS (AID 504865; active = well fitted curve in the direction sought with a large enough effect; an effect the other way counts as inactive or inconclusive;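 note: rhodamine fluorescence freed from ubiquitin-rhodamine substrate followed over time; top concentration of the series differs between compounds; % is set by controls: 0 for no effect and ±100 for the full control effect; nearly all actives have a fitted effect of over 35% in size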). Summed up: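 Deubiquitinase activity followed as kinetic rhodamine fluorescence release from 150 nM Ub-Rho. 1 nM USP1/UAF1 with compound, after 15 min room-temperature preincubation, in HEPES pH 7.8 buffer containing TCEP, EDTA, BSA and Tween-20.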

Experiment [15] in a line: Primary qHTS for small molecule stabilizers of the endoplasmic reticulum resident proteome: Secreted ER Calcium Modulated Protein (SERCaMP) assay (AID 1508630; active = well fitted curve in the direction sought with a large enough effect; an effect the other way counts as inactive or inconclusive; note: % is set by controls: 0 for no effect and ±100 for the full control effect). The essentials:
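The SH-SY5Y reporter protocol was run at 3 concentrations up to 38.3 uM (primary) or 11 concentrations (follow-up): 16 h compound, 100 nM thapsigargin for 4 h, then extracellular luciferase luminescence.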

For experiment [16], the target named is Cytochrome P450 3A4 (Homo sapiens) (UniProt P08684). The experiment is described as follows: qHTS Assay for Inhibitors and Substrates of Cytochrome P450 3A4 (AID 884; active = well fitted curve in the direction sought with a large enough effect; an effect the other way counts as inactive or inconclusive; note: potency is the fitted concentration of half-maximal effect; nearly all actives have a fitted effect of over 50% in size). Summed up: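 Luminescent readout of luciferin produced by CYP3A4 (20 nM) dealkylation of Luciferin-PPXE, 25 uM (its KM). NADPH-driven reaction ran 60 min at RT after 10 min compound preincubation; data scaled to 57 uM ketoconazole as 100% inhibition.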

Experiment [17] in a line: qHTS Assay for Identification of Small Molecule Agonists for Hypoxia Response Element Signaling Pathway (AID 914; active = well fitted activation curve with a large enough effect in the signal ratio, with a control signal flat, not every such curve was filed as active; the % refers to the signal ratio; note: % of control where 0% means no effect). The settings on record: ME-180 (cervical carcinoma) HRE-bla reporter, beta-lactamase ratio, CoCl2, 17 h; activation: stronger effect = higher value. Summed up:
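In Opti-MEM containing 0.5% dialyzed FBS and 10 mM HEPES, ME-180 HRE-bla cells received a compound titration and EC50 CoCl2. They were incubated 17 hours, then CCF4-loaded 2.5 hours at room temperature before ratio reading.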

[18] abbreviates: measured here: cell count channel max response.
[19] abbreviates: measured here: lipid channel max response.

Structures are written as SMILES. Inconclusive results are not listed. Calls of active or inactive are those of the source. Unless noted, calls come from the whole dose curve; as a rule, active = well fitted curve in either direction with a large enough effect (not every such curve was filed as active); inconclusive = small, poorly fitted or top-dose-only effect, or another doubt; inactive = flat fitted curve, though single readings scatter. A value given as a limit tells only on which side of the number the result lay.

Sequence of Ubiquitin carboxyl-terminal hydrolase 1 (Homo sapiens) (O94782 whole entry, looked up): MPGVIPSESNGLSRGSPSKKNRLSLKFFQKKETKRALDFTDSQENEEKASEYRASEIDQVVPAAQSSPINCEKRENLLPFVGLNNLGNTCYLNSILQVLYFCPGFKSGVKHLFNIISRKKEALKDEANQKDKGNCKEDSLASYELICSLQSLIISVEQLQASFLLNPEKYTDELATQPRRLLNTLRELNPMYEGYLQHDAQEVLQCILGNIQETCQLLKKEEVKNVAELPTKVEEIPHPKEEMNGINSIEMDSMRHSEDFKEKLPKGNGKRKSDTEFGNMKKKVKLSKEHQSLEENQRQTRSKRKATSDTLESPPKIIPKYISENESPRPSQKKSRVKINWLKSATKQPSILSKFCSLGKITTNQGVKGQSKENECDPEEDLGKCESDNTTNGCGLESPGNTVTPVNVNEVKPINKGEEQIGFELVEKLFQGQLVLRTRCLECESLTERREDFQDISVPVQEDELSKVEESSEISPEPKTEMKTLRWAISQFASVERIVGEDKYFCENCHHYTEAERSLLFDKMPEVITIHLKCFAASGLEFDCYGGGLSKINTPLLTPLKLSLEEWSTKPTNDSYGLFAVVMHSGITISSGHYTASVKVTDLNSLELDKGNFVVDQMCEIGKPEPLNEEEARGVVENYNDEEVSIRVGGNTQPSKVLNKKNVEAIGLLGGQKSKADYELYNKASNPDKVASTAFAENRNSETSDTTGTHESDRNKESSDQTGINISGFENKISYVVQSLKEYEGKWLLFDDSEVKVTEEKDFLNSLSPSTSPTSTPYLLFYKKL
Sequence of Glucocorticoid receptor (Homo sapiens) (P04150 whole entry, looked up): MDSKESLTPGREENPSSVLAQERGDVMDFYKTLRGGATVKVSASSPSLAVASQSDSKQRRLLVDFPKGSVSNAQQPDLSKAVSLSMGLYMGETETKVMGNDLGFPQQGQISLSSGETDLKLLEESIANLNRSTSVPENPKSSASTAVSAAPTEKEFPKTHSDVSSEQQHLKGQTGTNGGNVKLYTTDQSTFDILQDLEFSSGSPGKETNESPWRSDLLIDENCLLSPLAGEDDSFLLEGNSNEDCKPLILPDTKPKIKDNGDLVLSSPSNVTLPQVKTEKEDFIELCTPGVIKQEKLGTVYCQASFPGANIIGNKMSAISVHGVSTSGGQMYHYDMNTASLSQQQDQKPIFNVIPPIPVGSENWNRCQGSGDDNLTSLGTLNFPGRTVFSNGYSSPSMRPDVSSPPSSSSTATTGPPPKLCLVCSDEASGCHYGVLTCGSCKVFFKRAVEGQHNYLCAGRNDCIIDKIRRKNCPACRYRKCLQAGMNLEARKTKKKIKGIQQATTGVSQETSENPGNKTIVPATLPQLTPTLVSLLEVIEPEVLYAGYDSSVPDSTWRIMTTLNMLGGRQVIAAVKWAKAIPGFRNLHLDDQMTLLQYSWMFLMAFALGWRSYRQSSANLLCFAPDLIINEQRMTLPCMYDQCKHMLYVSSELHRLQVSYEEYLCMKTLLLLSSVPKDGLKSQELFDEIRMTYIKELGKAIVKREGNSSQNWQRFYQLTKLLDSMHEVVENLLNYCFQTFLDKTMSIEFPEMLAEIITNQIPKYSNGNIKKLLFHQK
Sequence of 3',5'-cyclic-AMP phosphodiesterase 4B (Homo sapiens) (Q07343 whole entry, looked up): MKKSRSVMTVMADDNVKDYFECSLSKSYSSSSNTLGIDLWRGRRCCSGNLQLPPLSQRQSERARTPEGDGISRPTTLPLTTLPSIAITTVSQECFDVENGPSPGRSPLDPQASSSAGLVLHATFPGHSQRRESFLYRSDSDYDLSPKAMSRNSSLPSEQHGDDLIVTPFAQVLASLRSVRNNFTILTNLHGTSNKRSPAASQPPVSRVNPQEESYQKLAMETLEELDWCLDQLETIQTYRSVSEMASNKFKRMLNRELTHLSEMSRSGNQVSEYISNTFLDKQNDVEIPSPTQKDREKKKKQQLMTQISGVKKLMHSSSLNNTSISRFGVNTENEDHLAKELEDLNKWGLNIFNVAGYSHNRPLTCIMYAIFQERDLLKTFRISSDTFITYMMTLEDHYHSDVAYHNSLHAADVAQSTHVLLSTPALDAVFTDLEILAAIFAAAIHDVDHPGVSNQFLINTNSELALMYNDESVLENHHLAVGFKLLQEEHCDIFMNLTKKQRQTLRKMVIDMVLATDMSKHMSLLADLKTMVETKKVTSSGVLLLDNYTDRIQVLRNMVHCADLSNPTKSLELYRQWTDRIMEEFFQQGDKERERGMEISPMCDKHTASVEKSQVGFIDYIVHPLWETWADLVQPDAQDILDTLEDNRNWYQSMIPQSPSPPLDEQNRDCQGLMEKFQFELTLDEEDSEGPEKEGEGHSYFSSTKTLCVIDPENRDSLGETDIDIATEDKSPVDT
Sequence of Cytochrome P450 1A2 (Homo sapiens) (P05177 whole entry, looked up): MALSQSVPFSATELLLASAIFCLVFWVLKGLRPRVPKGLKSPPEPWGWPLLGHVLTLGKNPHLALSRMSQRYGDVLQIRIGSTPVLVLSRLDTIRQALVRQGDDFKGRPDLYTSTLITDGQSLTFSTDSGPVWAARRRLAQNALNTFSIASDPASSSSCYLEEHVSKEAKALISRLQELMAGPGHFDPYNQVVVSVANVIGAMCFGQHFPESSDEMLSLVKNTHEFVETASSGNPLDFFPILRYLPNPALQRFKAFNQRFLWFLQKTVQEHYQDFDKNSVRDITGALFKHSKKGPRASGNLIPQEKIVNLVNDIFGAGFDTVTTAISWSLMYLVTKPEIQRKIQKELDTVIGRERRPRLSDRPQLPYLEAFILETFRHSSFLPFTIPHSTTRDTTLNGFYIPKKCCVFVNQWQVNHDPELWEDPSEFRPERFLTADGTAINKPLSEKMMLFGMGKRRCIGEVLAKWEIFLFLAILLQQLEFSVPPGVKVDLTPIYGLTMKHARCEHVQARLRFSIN
Sequence of Cytochrome P450 3A4 (Homo sapiens) (P08684 whole entry, looked up): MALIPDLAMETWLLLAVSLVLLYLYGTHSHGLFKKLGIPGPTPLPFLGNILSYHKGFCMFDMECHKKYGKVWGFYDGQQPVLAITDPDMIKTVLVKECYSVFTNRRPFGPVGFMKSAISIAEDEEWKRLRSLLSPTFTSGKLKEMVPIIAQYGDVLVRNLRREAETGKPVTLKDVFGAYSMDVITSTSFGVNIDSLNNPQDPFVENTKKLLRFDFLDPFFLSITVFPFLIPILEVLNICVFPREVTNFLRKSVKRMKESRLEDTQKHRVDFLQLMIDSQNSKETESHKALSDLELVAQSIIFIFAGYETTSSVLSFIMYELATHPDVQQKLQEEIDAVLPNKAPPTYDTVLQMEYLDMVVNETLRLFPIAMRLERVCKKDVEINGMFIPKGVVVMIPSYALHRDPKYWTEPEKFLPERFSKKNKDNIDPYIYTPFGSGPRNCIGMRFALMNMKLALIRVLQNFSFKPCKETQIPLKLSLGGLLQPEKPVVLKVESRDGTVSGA
Sequence of Lysosomal acid glucosylceramidase (Homo sapiens) (P04062 whole entry, looked up): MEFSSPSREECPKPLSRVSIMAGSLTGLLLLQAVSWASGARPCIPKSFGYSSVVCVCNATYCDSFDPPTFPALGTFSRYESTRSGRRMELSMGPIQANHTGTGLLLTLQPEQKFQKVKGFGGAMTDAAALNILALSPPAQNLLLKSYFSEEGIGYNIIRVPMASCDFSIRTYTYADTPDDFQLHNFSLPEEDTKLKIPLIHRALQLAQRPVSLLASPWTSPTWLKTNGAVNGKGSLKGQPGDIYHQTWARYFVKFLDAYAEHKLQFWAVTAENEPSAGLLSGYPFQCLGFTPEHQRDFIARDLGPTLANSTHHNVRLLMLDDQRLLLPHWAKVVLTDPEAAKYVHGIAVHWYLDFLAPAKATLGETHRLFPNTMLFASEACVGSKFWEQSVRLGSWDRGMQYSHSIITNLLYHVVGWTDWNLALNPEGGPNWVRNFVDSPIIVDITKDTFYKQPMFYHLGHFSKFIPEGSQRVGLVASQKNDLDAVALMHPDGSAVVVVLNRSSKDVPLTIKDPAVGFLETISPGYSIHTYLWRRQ

As to `CN(C)c1ncnc2ccc(-c3ccccc3C#N)cc12`, the Potency in experiment [1] was > 11.4 µM (inactive); in [3], 0.398 µM (active); in experiment [6], > 46 µM (inactive); in [7] it was > 46 µM (inactive). Moreover, the activity change, negative = inhibition in [2] was -24% (inactive); in experiment [4], 20.3% (inactive); in experiment [13], 8.38% (inactive). The activity, negative = inhibition in [5] is 18.9% (inactive). For the same compound, the result in experiment [8], in experiment [11] and in experiment [12] was inactive. The Potency entry in experiment [9], in [10], in experiment [14] and in experiment [15] was “inactive” each time. For the same compound, the results for the max response in experiment [13] (setting [18]) and in experiment [13] (setting [19]) were 15.4% and 23.3%, respectively.

For `COc1cccc(-c2cc(NCc3cccs3)ncn2)c1`, the Potency in experiment [1] is > 11.4 µM (inactive); in experiment [3], 1.26 µM (active); in [6], > 46 µM (inactive); in experiment [7], > 46 µM (inactive); in [16], 7.94 µM (active). In addition, the activity change, negative = inhibition is 3.15% (inactive) in [2], 17% (inactive) in experiment [4] and 9.36% (inactive) in experiment [13]. For the same compound, in experiment [5], the activity, negative = inhibition was -4.26% (inactive). The outcome in experiment [8], in [11] and in [12] was inactive. The Potency entry in experiment [10], in [14] and in [15] was “inactive” each time. In experiment [17], the activation is -6.23% (inactive). Also, the max response came to 10.6% in experiment [13] (setting [18]) and 25% in experiment [13] (setting [19]).

In the case of `O=c1c(-c2ccccc2)nc2cnc(Oc3ccccc3)nc2n1Cc1cccs1`, the Potency in [1] is > 11.4 µM (inactive); in [3] it was 2.51 µM (active); in [6], > 9.22 µM (inactive); in [7] it was > 46 µM (inactive). In addition, the activity change, negative = inhibition is -0.0665% (inactive) in experiment [2], -0.0107% (inactive) in [4] and -10.3% (inactive) in experiment [13]. The activity, negative = inhibition in experiment [5] was 3.84% (inactive). Besides, the call in experiment [8] was inactive. Moreover, the Potency entry in [9] and in experiment [15] was “inactive” throughout. Moreover, the figures for the max response in experiment [13] (setting [18]) and in [13] (setting [19]) were 21.8% and 12.8%, respectively.

Consider `CN(C)Cc1ccccc1-c1cc(Nc2ccccc2)ncn1`, for which the Potency in experiment [1] is > 11.4 µM (inactive); in [3] it was 15.8 µM (active); in experiment [6], > 46 µM (inactive); in [7], > 46 µM (inactive). For the same compound, the values for the activity change, negative = inhibition in experiment [2], in [4] and in experiment [13] were 1.09% (inactive), -10.2% (inactive) and 4.87% (inactive), respectively. Moreover, the activity, negative = inhibition in [5] is 9.68% (inactive). Also, the compound was called inactive in experiment [8], in [11] and in [12]. For the same compound, the Potency entry in [9], in experiment [14] and in [15] was “inactive” each time. Moreover, the max response is 5.64% in [13] (setting [18]) and 12.4% in experiment [13] (setting [19]).

Turning to `Cc1nc2cnc(N3CCOCC3)nc2n(CCC#N)c1=O`, the Potency in experiment [1] is > 11.4 µM (inactive); in [3], 12.6 µM (active); in [6], > 9.22 µM (inactive); in experiment [7], > 46 µM (inactive). In addition, the activity change, negative = inhibition in [2] is 2.45% (inactive); in [4] it was -9.52% (inactive); in experiment [13], 5.38% (inactive). For the same compound, the activity, negative = inhibition in experiment [5] was 21.2% (inactive). In [8], the result was inactive. The max response in [13] (setting [18]) is 1.22%; in experiment [13] (setting [19]) it was 11.9%. For the same compound, the Potency result in experiment [15] is “inactive”.

For the compound `COc1ncc2ncc(=O)n(C)c2n1`, the Potency in experiment [1] is > 11.4 µM (inactive); in [3], 12.6 µM (active); in experiment [6] it was > 9.22 µM (inactive); in experiment [7] it was > 46 µM (inactive). Besides, the activity change, negative = inhibition in experiment [2] is -3.14% (inactive); in experiment [4], 2.1% (inactive); in experiment [13], 6.15% (inactive). Moreover, the activity, negative = inhibition in experiment [5] was -12.1% (inactive). Besides, the result in experiment [8] was inactive. Moreover, the Potency result in experiment [9] and in [15] was “inactive” each time. The max response in [13] (setting [18]) is 14.9%; in experiment [13] (setting [19]) it was 24.1%.
